# Laboratory results taken from PubChem BioAssay (Tox21).
# Records with an inconclusive call do not appear. Entries that show only a call come without a potency. Activity calls are given as the source filed them. Calls come from the whole dose curve; as a rule, active = well fitted curve in the direction sought with a large enough effect in the repeat runs; inconclusive = weak or mixed curves; inactive = no such curve, though single readings can be large; an effect the other way counts as inactive or inconclusive.
# Test: qHTS assay to identify small molecule agonists of the RXR signaling pathway - cell viability counter screen (AID 1159529);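 note: HEK 293T cells carrying an RXR-alpha UAS beta-lactamase reporter; nearly all actives have a fitted effect of over 50% in size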
# Settings: RXR-alpha-bla HEK293T viability, CellTiter-Glo, 16 h; series mostly up to 76.8 µM
# Summary of the method: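 Same-well viability check after the LiveBLAzer FRET read: CellTiter-Glo added, luminescence measured after 30 min at room temperature. Reporter HEK 293T cells had been treated with compounds for 16 hr following a 5 hr preincubation.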
row,Structure (SMILES),Potency
1,Nc1nc(Cl)cc(Cl)n1,inactive
2,Cc1ccc(NC(N)=O)cc1,inactive
3,CCCC(=O)C(CC)Sc1ccoc1C (centres undefined),inactive
4,Cc1ccc(O)c(C(=O)c2ccccc2)c1,inactive
5,CCOC(=O)c1ccc(N(C)C)cc1,inactive
6,COC(=O)c1c(C)cc(O)c(C)c1O,inactive
7,COc1cc(NS(=O)(=O)c2ccc(N)cc2)ncn1,inactive
8,Clc1ccc2c(c1)Nc1ccccc1S2,inactive
9,O=Cc1ccccc1S(=O)(=O)O,inactive
10,CC(C)(O)c1ccc(C(C)(C)O)cc1,inactive
11,COc1cc(C(=O)NC2CCCNC2)cc(OC)c1OC (centres undefined),inactive
12,Cc1nc2ccc(Cl)cc2[nH]1,inactive
13,COC(=O)C(c1ccccc1Cl)N1CCc2sccc2C1 (centres undefined),inactive
14,CC1(C)S[C@@H]2[C@H](NC(=O)Cc3ccccc3)C(=O)N2[C@H]1C(=O)O (tested in a mixture with another compound),inactive
15,CCCCC(CC)CCC(CC(C)C)OS(=O)(=O)O (centres undefined),inactive
16,Nc1cc(S(=O)(=O)O)ccc1O,inactive
17,O=C(O)COc1ccc2ccccc2c1,inactive
18,O=S(=O)(O)CC(O)CCl (centres undefined),inactive
19,O=C(c1ccccc1)c1cccc(O)c1,inactive

row,Structure (SMILES),Potency
1,O=C1Nc2ccccc2C1=O,inactive
2,CCCC(C)C(O)CC (centres undefined),inactive
3,Cc1cc(N)no1,inactive
4,NNC(=O)OCc1ccccc1,inactive
5,CCCCCCC(O)CO (centres undefined),inactive
6,C=CCOC(=O)CCCCCCCC,inactive
7,Cc1cc(C)c(C)c(C)c1,inactive
8,Cc1cc2c(cc1CC(=O)c1sccc1S(=O)(=O)Nc1onc(C)c1Cl)OCO2,inactive
9,C=C(C)C(=O)OCCOC1CC2CC1C1C=CCC21 (centres undefined),inactive
10,O=C(O)CCCCCCCCCC(=O)O,inactive
11,CC(=O)OC1CCC(C(C)(C)C)CC1 (centres undefined),inactive
12,CCCCCCCCCCCBr,inactive
13,Cc1cc(=O)oc2cc(O[C@@H]3SC[C@@H](O)[C@H](O)[C@H]3O)ccc12,inactive
14,CCN1CCN(C(=O)N[C@@H](C(=O)N[C@@H]2C(=O)N3[C@@H]2SC(C)(C)[C@H]3C(=O)O)c2ccccc2)C(=O)C1=O,inactive
15,CC[N+](C)(CC)CC,inactive
16,COc1cc(OC)cc(OC)c1,inactive
17,O=S(=O)(O)c1ccc(Cl)cc1,inactive
18,CC1=C(O)C(=O)CO1,inactive
19,CCOC(=O)CN1CCCC1=O,inactive

# Test: qHTS assay to identify small molecule antagonists of the retinoid acid receptor (RAR) signaling pathway - cell viability counter screen (AID 1159551); note: nearly all actives have a fitted effect of over 35% in size
# Settings: C3RL4 cells viability, ATP luminescence (CellTiter-Glo), 6 h; series mostly up to 92.4 µM
# Summary of the method: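 Retinol-stimulated (1 uM final) C3RL4 cells, compound 6 h, 37 C; readout CellTiter-Glo luminescence (ATP) after 30 min RT incubation.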
row,Structure (SMILES),outcome
1,Nc1nc(Cl)cc(Cl)n1,inactive
2,Cc1ccc(NC(N)=O)cc1,inactive
3,CCCC(=O)C(CC)Sc1ccoc1C (centres undefined),inactive
4,Cc1ccc(O)c(C(=O)c2ccccc2)c1,inactive
5,CCOC(=O)c1ccc(N(C)C)cc1,inactive
6,COC(=O)c1c(C)cc(O)c(C)c1O,inactive
7,COc1cc(NS(=O)(=O)c2ccc(N)cc2)ncn1,inactive
8,Clc1ccc2c(c1)Nc1ccccc1S2,inactive
9,O=Cc1ccccc1S(=O)(=O)O,inactive
10,CC(C)(O)c1ccc(C(C)(C)O)cc1,inactive
11,COc1cc(C(=O)NC2CCCNC2)cc(OC)c1OC (centres undefined),inactive
12,Cc1nc2ccc(Cl)cc2[nH]1,inactive
13,COC(=O)C(c1ccccc1Cl)N1CCc2sccc2C1 (centres undefined),inactive
14,CC1(C)S[C@@H]2[C@H](NC(=O)Cc3ccccc3)C(=O)N2[C@H]1C(=O)O (tested in a mixture with another compound),inactive
15,CCCCC(CC)CCC(CC(C)C)OS(=O)(=O)O (centres undefined),inactive
16,Nc1cc(S(=O)(=O)O)ccc1O,inactive
17,O=C(O)COc1ccc2ccccc2c1,inactive
18,O=S(=O)(O)CC(O)CCl (centres undefined),inactive
19,O=C(c1ccccc1)c1cccc(O)c1,inactive

row,Structure (SMILES),outcome
1,O=C1Nc2ccccc2C1=O,inactive
2,CCCC(C)C(O)CC (centres undefined),inactive
3,Cc1cc(N)no1,inactive
4,NNC(=O)OCc1ccccc1,inactive
5,CCCCCCC(O)CO (centres undefined),inactive
6,C=CCOC(=O)CCCCCCCC,inactive
7,Cc1cc(C)c(C)c(C)c1,inactive
8,Cc1cc2c(cc1CC(=O)c1sccc1S(=O)(=O)Nc1onc(C)c1Cl)OCO2,inactive
9,C=C(C)C(=O)OCCOC1CC2CC1C1C=CCC21 (centres undefined),inactive
10,O=C(O)CCCCCCCCCC(=O)O,inactive
11,CC(=O)OC1CCC(C(C)(C)C)CC1 (centres undefined),inactive
12,CCCCCCCCCCCBr,inactive
13,Cc1cc(=O)oc2cc(O[C@@H]3SC[C@@H](O)[C@H](O)[C@H]3O)ccc12,inactive
14,CCN1CCN(C(=O)N[C@@H](C(=O)N[C@@H]2C(=O)N3[C@@H]2SC(C)(C)[C@H]3C(=O)O)c2ccccc2)C(=O)C1=O,inactive
15,CC[N+](C)(CC)CC,inactive
16,COc1cc(OC)cc(OC)c1,inactive
17,O=S(=O)(O)c1ccc(Cl)cc1,inactive
18,CC1=C(O)C(=O)CO1,inactive
19,CCOC(=O)CN1CCCC1=O,inactive

# Test: qHTS assay to identify small molecule antagonists of the retinoic acid receptor (RAR) signaling pathway (AID 1159552; note: nearly all actives have a fitted effect of over 50% in size)
# Settings: C3RL4 RARE luciferase reporter, retinol-stimulated, 6 h; series mostly up to 92.4 µM
# Summary of the method: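 Readout: luciferase luminescence, 30 min post-reagent at RT. Setup: C3RL4 RARE reporter cells, compounds plus retinol 1 uM final, 6 hr incubation at 37 C and 5% CO2.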
row,Structure (SMILES),outcome
1,Nc1nc(Cl)cc(Cl)n1,inactive
2,Cc1ccc(NC(N)=O)cc1,inactive
3,CCCC(=O)C(CC)Sc1ccoc1C (centres undefined),inactive
4,Cc1ccc(O)c(C(=O)c2ccccc2)c1,inactive
5,CCOC(=O)c1ccc(N(C)C)cc1,inactive
6,COC(=O)c1c(C)cc(O)c(C)c1O,inactive
7,COc1cc(NS(=O)(=O)c2ccc(N)cc2)ncn1,inactive
8,Clc1ccc2c(c1)Nc1ccccc1S2,inactive
9,O=Cc1ccccc1S(=O)(=O)O,inactive
10,CC(C)(O)c1ccc(C(C)(C)O)cc1,inactive
11,COc1cc(C(=O)NC2CCCNC2)cc(OC)c1OC (centres undefined),inactive
12,Cc1nc2ccc(Cl)cc2[nH]1,inactive
13,COC(=O)C(c1ccccc1Cl)N1CCc2sccc2C1 (centres undefined),inactive
14,CC1(C)S[C@@H]2[C@H](NC(=O)Cc3ccccc3)C(=O)N2[C@H]1C(=O)O (tested in a mixture with another compound),inactive
15,CCCCC(CC)CCC(CC(C)C)OS(=O)(=O)O (centres undefined),inactive
16,Nc1cc(S(=O)(=O)O)ccc1O,inactive
17,O=C(O)COc1ccc2ccccc2c1,inactive
18,O=S(=O)(O)CC(O)CCl (centres undefined),inactive
19,O=C(c1ccccc1)c1cccc(O)c1,inactive

row,Structure (SMILES),outcome
1,O=C1Nc2ccccc2C1=O,inactive
2,CCCC(C)C(O)CC (centres undefined),inactive
3,Cc1cc(N)no1,inactive
4,NNC(=O)OCc1ccccc1,inactive
5,CCCCCCC(O)CO (centres undefined),inactive
6,C=CCOC(=O)CCCCCCCC,inactive
7,Cc1cc(C)c(C)c(C)c1,inactive
8,Cc1cc2c(cc1CC(=O)c1sccc1S(=O)(=O)Nc1onc(C)c1Cl)OCO2,inactive
9,C=C(C)C(=O)OCCOC1CC2CC1C1C=CCC21 (centres undefined),inactive
10,O=C(O)CCCCCCCCCC(=O)O,inactive
11,CC(=O)OC1CCC(C(C)(C)C)CC1 (centres undefined),inactive
12,CCCCCCCCCCCBr,inactive
13,Cc1cc(=O)oc2cc(O[C@@H]3SC[C@@H](O)[C@H](O)[C@H]3O)ccc12,inactive
14,CCN1CCN(C(=O)N[C@@H](C(=O)N[C@@H]2C(=O)N3[C@@H]2SC(C)(C)[C@H]3C(=O)O)c2ccccc2)C(=O)C1=O,inactive
15,CC[N+](C)(CC)CC,inactive
16,COc1cc(OC)cc(OC)c1,inactive
17,O=S(=O)(O)c1ccc(Cl)cc1,inactive
18,CC1=C(O)C(=O)CO1,inactive
19,CCOC(=O)CN1CCCC1=O,inactive
